Measured values taken from ChEMBL document CHEMBL4513216, “Probing the Open Global Health Chemical Diversity Library for Multistage-Active Starting Points for Next-Generation Antimalarials” (ACS Infect Dis, 2020).
The campaign covered roughly 69,000 compounds. About 8,600 (12%) showed an effect of 50% or more. For the sample, strong results were picked, then their nearest neighbours and some compounds at random.

system: Plasmodium berghei; assay: Screen against P. berghei liver stage (PbLuc), transformed with Luciferase, at 10uM; format: functional, HepG2; details: tested at 10 uM

Compound | INHIBITION
COCc1nc(CN2CCOC(CNc3cccnn3)C2)cs1 (stereo not given) | 14.1%
Cc1nn(C)cc1-c1ccnc(NCCN)n1 | 59.4%
CCC(CC)(CNC(=O)OC(C)(C)C)NC(=O)C1CCOCC1 | -50.8%
CNC(=O)c1cn[nH]c1C1CCN(Cc2cccc(C)c2OC)C1 (stereo not given) | 6.32%
COC(=O)C1=C(C)N=C2SCC(=O)N2C1c1cn(C)nc1C (stereo not given) | 12.6%
Cc1c(Cl)cccc1N1CC(c2nnc(N)s2)CC1=O (stereo not given) | 35.8%
Cc1n[nH]c(CN2CCN(CC3CC3)[C@@H]3CS(=O)(=O)C[C@@H]32)n1 | 55.9%
CC(CNC(=O)CCCc1ccccn1)c1ccsc1 (stereo not given) | 60.2%
O=C(c1cnccn1)N1CC[C@@H]2CO[C@@H](CN3CCCC3)[C@@H]2C1 | 37.8%
O=C(Cc1cccs1)N1CCC2(CC1)COCCN2CC1CC1 | 21.7%
Cc1nc2ccccn2c1CC(=O)N[C@@H]1CC[C@@H](N2CCCC2)[C@@H]1O | -6.92%
CCN(CC)C(=O)[C@@H]1C[C@@H](N)CN1c1nc(N(C)C)nc(C)c1C | 62.6%
CC(C)S(=O)(=O)N1CCC(c2[nH]ncc2S(C)(=O)=O)C1 (stereo not given) | 37.6%
CCc1nnc2n1CCN(C(=O)c1cnc(-c3cccs3)s1)C2 | 19.3%
CCOC(=O)CCC(=O)N1CCC(Oc2ccc(C(F)(F)F)cn2)CC1 | 32.4%
Cc1nc2c(c(NC(C)C)n1)CCN(Cc1cccnc1)CC2 | 49.7%
COC(=O)c1sc2cccc(F)c2c1CNC(=O)C1CCCO1 (stereo not given) | -1.37%
Cc1c(C(=O)N2CCC3(CCC(=O)N(CCN(C)C)C3)CC2)ccn1C | 34%
COCCCN1CC2(CCN(C(=O)Cc3csc(C)n3)CC2)CC1=O | -44.8%
Cc1nnc([C@H]2C[C@H]3OCC[C@H]3N(S(=O)(=O)C3CC3)C2)o1 | 26%
O=C(c1ccnnc1)N1CCN(Cc2cccnc2)c2ncccc2C1 | -39.9%
Cc1csc(CCNC(=O)C2CCN(CC(N)=O)CC2)n1 | -23.5%
Cc1cc2n(n1)CCN(c1nc(N(C)C)nc3c1CCNC3)C2 | 57.6%
COCCNC(=O)c1cnc(N(C)C)nc1C | 14.2%
COCCNC(=O)C1CN(Cc2ccncc2)Cc2ccnn2C1 (stereo not given) | 89.3%
Cc1cc(=O)[nH]c(-n2nc(C)c(CCC(=O)Nc3nc(C)cs3)c2C)n1 | 68.2%
Cc1ccc(CN2CCN(c3ccc(F)cn3)CC2=O)cc1C | 11.2%

Compound | INHIBITION
CCN1CCCN(C(=O)c2ccc(NC(=O)CC(C)C)c(C)c2)CC1 | 76.6%
CCOc1ccc(S(=O)(=O)N(CCOC)Cc2ccoc2)cc1F | -17.7%
Cc1cnc(CNC(=O)[C@@]23CCO[C@@H]2CCN(C2CCCC2)C3)cn1 | 18.6%
O=C(NCC1CCCN1CCc1ccccc1)NCC1(O)CCC1 (stereo not given) | 19.2%
CNc1cc(C2CCCN(Cc3ccccc3OCC(=O)O)C2)ccn1 (stereo not given) | 18.3%
O=C(NCCO)c1cc(-c2ccc3c(c2)CCO3)n[nH]1 | 5.85%
CS(=O)(=O)N[C@H]1CN(C(=O)c2cscn2)[C@@H]2CCCO[C@H]12 | 60.2%
CN(C)CCNc1ccc(-c2nc(-c3ccccc3F)no2)cn1 | 80.7%
CS(=O)(=O)N1CCC2(CN(C(=O)c3cccnc3)C2)C1 | 33.5%
COc1nonc1NCn1nc(C)cc1C | 39.7%
COc1ccc(CC(=O)N2CCCC2c2nc(C)c(C)c(O)n2)cc1 (stereo not given) | 46%
CN(C)CCN1CCN(Cc2cccc(C#N)c2)Cc2cccnc21 | -4.32%
CC(C)c1noc(C(C)N2CCN(Cc3nc4ccccc4[nH]3)CC2)n1 (stereo not given) | 53.3%
COCc1noc(-c2cc(Cl)c3c(c2)OCCCO3)n1 | 19.8%
O=C(N[C@@H]1CC[C@@H](n2ccnc2)[C@@H]1O)c1cc2c(s1)CCC2 | 9.93%
Fc1ccc(C2(CNCC(F)F)CCOC2)cc1 (stereo not given) | 22.5%
c1cncc(-c2noc(CN3CCCC(Cn4cncn4)C3)n2)c1 (stereo not given) | -52.5%
Cc1cc(C(=O)N2CCO[C@H]3[C@H](Oc4ccccn4)CC[C@@H]32)c(C)[nH]1 | 32.1%
Cc1cc(NCc2ccco2)nc2[nH]nc(N)c12 | 61%
CC1=Nc2c(c(=O)[nH]n2C2CCOCC2)C(c2cccc(Br)c2)S1 (stereo not given) | 3.95%
CCn1ncc(CN2CCCC(C(=O)c3ccc(Cl)cc3)C2)c1C (stereo not given) | 18.5%
Cc1nn(C)c2cn(CC(=O)NC3CCSCC3)nc12 | 19.8%
Fc1cc(Cl)cnc1N1CCCC(c2nccn2Cc2ccncc2)C1 (stereo not given) | 31.4%
CC(C)NC(=O)C1CN(Cc2ccsc2)Cc2ccnn2C1 (stereo not given) | 37.9%
COc1ccc(F)cc1C(=O)N1CCn2c(nnc2C(F)(F)F)C1 | 6.33%
Cc1cccc(S(=O)(=O)N2C[C@@H]3C[C@H](C(=O)NC4CCC4)[C@H](C2)O3)c1 | 5.36%
Cc1ncccc1Oc1cncc(C2CCCN2Cc2cncn2C)n1 (stereo not given) | 32.8%

Compound | INHIBITION
CCC[C@H]1CN(c2nccc(NCC)n2)C[C@@H]1NS(=O)(=O)N(C)C | 48.7%
O=C(c1cnccn1)N1CCCC2(CCCN2Cc2cccnc2)C1 (stereo not given) | -8.85%
CNc1nc(N2CCN(C3CCCCC3)C(CCO)C2)nc2c1CCC2 (stereo not given) | 12%
O=C(NC1CC1)N1CCC2(CC1)CC(N1CCOCC1)c1ccccc12 (stereo not given) | 43%
CCCC1c2cccn2CCN1S(=O)(=O)N1CCOCC1 (stereo not given) | 1.65%
CCc1cc(C(=O)N[C@@H]2CC[C@@H](N3CCOCC3)[C@@H]2O)no1 | 10.9%
Cc1nc(CN2C[C@@H]3CN(C(=O)[C@H]4CCCO4)C[C@@H]3C2=O)cs1 | 19.4%
COc1ccc(C2OC(COc3ccc(C)cc3)=NN2C(C)=O)cc1 (stereo not given) | -13.6%
CC(C)C(=O)N1CCCC1c1nc(N(C)C)ncc1-c1ccc(Cl)cc1 (stereo not given) | 26.7%
CC(C)NC(=O)[C@@H]1CC[C@@H]2[C@@H](CCN2Cc2ccc3ccccc3n2)O1 | 31.9%
CC(=O)NCCCn1ncc2c(C)cccc21 | 35.8%
Cc1cc(N)n(-c2ccc3nnc(C)n3n2)n1 | 37.5%
Cc1nc(C)c(C(=O)N2CCc3nnc(C4CCCN4C)n3CC2)s1 (stereo not given) | -14.6%
N#Cc1c(N)nc2c(c1-c1c[nH]nc1C1CCCCC1)CC(N)CC2 (stereo not given) | -2.43%
CCc1nnc(CN2CCCN(C(=O)c3ccccn3)CC2)o1 | -47.6%
Cc1nccn1CCNC(=O)C1(C)CC(c2ccccc2)=NO1 (stereo not given) | -1.16%
COc1cc(CNCC2CN(C3CC3)CCO2)cc(OC)c1 (stereo not given) | -18.3%
Cc1nc(CN2C[C@@H]3CN(C(=O)c4cccn4C)C[C@@H]3C2=O)cs1 | 39.8%
CC(N)Cc1ccccc1Sc1ccccc1 (stereo not given) | 24.7%
Cc1ccnc(N2C[C@H]3CC[C@@H](C2)N(CC2CCC2)C3=O)n1 | -4.35%
Cc1[nH]ccc1C(=O)N(C)C1CC(=O)N(Cc2ccccc2)C1=O (stereo not given) | 54.4%
Cc1cncc(C2CCN(Cc3ccc(S(C)(=O)=O)cc3)CC2)n1 | 25.3%
Cc1nnc(NCC2(c3ccccc3)CCOCC2)c(C#N)c1C | 6.67%
CC(=O)Nc1ncc(S(=O)(=O)N2CCOCC2)s1 | 21.7%
C[C@@H](O)CNC(=O)c1nc(CC(=O)Nc2cccc(C(F)(F)F)c2)no1 | 29.9%
CCCn1ncc(CN2CCCC(C(=O)c3ccc(SC)cc3)C2)c1C (stereo not given) | 83.9%
CCc1noc(CN2CCN(c3nccs3)CC2)n1 | 19.5%

Compound | INHIBITION
Fc1cnc(N2CCn3c(CN4CCCC4)nnc3C2)nc1 | 57.9%
CN(C)C[C@H]1OC[C@@H]2CCN(S(=O)(=O)c3cccs3)C[C@@H]21 | 38.7%
CN1CCC(NC(=O)c2cc(F)cc(Cl)c2O)C1=O (stereo not given) | 26.5%
CN(Cc1ccsc1)C(=O)c1cccc(S(=O)(=O)NCC2CCCO2)c1 (stereo not given) | 23.4%
COCCN1CCC2(CCCN(c3ncccn3)C2)C1 (stereo not given) | 48.3%
c1nc(N2CCCC2Cn2cncn2)c2sccc2n1 (stereo not given) | 10.65%
Cc1noc(C)c1CN1CC[C@H]2C[C@H](c3ccncn3)O[C@@H]2C1 | 34.6%
c1ccc(O[C@@H]2CO[C@@]3(CCCN(CC4CCOCC4)C3)C2)nc1 | 32.2%
CCCN1CCC(c2nc3ccc(C)cn3n2)CC1 | 29.4%
CCCc1nc(CN(CC)C(=O)c2ccc(S(C)(=O)=O)cc2)no1 | 19.8%
CC(C)c1noc(CN2CCC(c3nc4cc(Cl)ccc4o3)CC2)n1 | 67.9%
CCOCC1CN(Cc2ccc(OC)cc2)Cc2nn(C)cc21 (stereo not given) | 30.7%
Cc1ccc2c(n1)N(CCN(C)C)CCN(Cc1c(C)noc1C)C2 | 42.6%
O=C(Cc1ccccc1Cl)NCCN1CCC(c2cccs2)CC1 | 56.6%
CN1CCN(CCC(F)(F)C(F)F)CC12CCNC(=O)CC2 (stereo not given) | 49.9%
Cc1nnc(C2CCN(C(=O)c3ccc4nccnc4c3)CC2)s1 | 51.3%
COCc1cc(N(C)CCc2c(C)n[nH]c2C)ncn1 | 26.7%
Cc1nc(N)nc(C)c1CC(=O)N1CCCCC1c1cccc(F)c1 (stereo not given) | 19.3%
CC(C)(C)n1cc(CNc2ccc(CNS(C)(=O)=O)cc2)cn1 | 74.4%
CSc1ncc(CN(C)C(C)c2cccnc2)cn1 (stereo not given) | -1.33%
Cc1ccc2oc(SCC(=O)NC(C)(C)C)nc2n1 | 49.1%
Cn1ccnc1CN1CC[C@H](O)[C@@H](n2ccc(=O)[nH]c2=O)CC1 | 22%
O=C(c1cnc(-c2ncccn2)s1)N1CCCC1Cn1cccn1 (stereo not given) | -24.3%
Cc1nn(C)c(N(C)C)c1CNCc1ccc2c(c1)OCO2 | 11.4%
